In PubChem BioAssay AID2061317 (National Center for Advancing Translational Sciences (NCATS), 2025):
Inconclusive results are not listed. Active and inactive are the calls of the source. Calls come from the whole dose curve; as a rule, active = well fitted inhibition curve with a large enough effect; inconclusive = small, poorly fitted or top-dose-only effect; inactive = flat fitted curve, though single readings scatter. Non-standard residues stand in square brackets, D forms with d. Residues, ends and D or L forms follow the SMILES beside them. Dolaproine = CO[C@@H]([C@@H]1CCCN1)[C@@H](C)C(=O)O; Dil = CC[C@H](C)[C@H](NC)[C@@H](CC(=O)O)OC; NMeV = CN[C@H](C(=O)O)C(C)C

experiment: Identification of antibody-drug conjugate (ADC) payloads which are substrates of ATP-binding cassette drug efflux transporters: ABCB1-HEK293-MDR-19 cell line with tariquidar; settings: HEK293 ABCB1 (MDR-19) + tariquidar, CellTiter-Glo viability, 48 h
Excerpt: Antibody-drug conjugates (ADCs) feature an antibody recognizing a specific protein joined to a potent toxic payload. Numerous antibody-drug conjugates have received FDA approval; however, clinical resistance arises. Resistance mechanisms include decreased expression or mutation of the antibody target, impaired payload release, or increased expression of ATP-binding cassette (ABC) efflux transporters associated with multidrug resistance. We therefore sought to characterize the interaction of ABC multidrug transporters with ADC payloads. We performed a high-throughput screen with 27 common ADC payloads using cells lines expressing ABC transporters P-glycoprotein (P-gp, encoded by ABCB1) or ABCG2 (encoded by ABCG2). Confirmatory assays were also performed using cells transfected to express P-gp, ABCG2, or MRP1 (encoded by ABCC1). Several commonly used ADC payloads were substrates of P-gp, including calicheamicin gamma1, monomethyl auristatin E, DM1, and DM4. All the pyrrolobenzodiazepines tested - SJG136, SGD-1882, SG2057, and SG3199 - were substrates of P-gp, ABCG2, and MRP1. […] These findings highlight the risk of transporter-mediated resistance with certain ADC payloads and underscore the importance of selecting payloads that evade ABC transporter recognition in future ADC development.
HEK-293 cells were transfected with empty vector (pcDNA) or vector containing the human ABCB1 (MDR-19), ABCG2 (R-5), or ABCC1 gene (MRP1) and were maintained in EMEM with 2 mg/mL G418 added to maintain transporter expression. The HeLa derivative KB-3-1 and the P-gp overexpressing KB-8-5-11 subline were maintained in DMEM; KB-8-5-11 additionally received 100 ng/mL colchicine. H460 parental cells were obtained from the Division of Cancer Treatment and Diagnosis Tumor Repository, National Cancer Institute at Frederick, MD and were cultured in RPMI. The ABCG2 expressing subline H460 MX20 was generated by selecting H460 cells in 20 nM mitoxantrone. Media in all cases was supplemented with 10% FBS and 1% penicillin-streptomycin. We explored 27 common ADC payloads, in two orthogonal, paired cell line sets-a drug selected and transfected set for each transporter--to identify substrates of the ABC transporters P-gp and ABCG2. Compounds were sourced from Levena Biopharma (San Diego, CA), Selleck Chem (Houston, TX), ChemieTek (Indianapolis, IN), or Microsource Discovery Systems (Gaylordsville, CT). Screening was performed as previously described. Briefly, cells were plated at a density of 500 cells/well in 1536 well plates with compounds added using a 1536-head pin tool (Kalypsys, San Diego CA). Cells were incubated with cytotoxic drugs and processed with CellTiter Glo reagent (Promega, Madison, WI) to determine viability after 48 hours. P-gp substrates were identified by comparing compound activity between paired sets of low-expressing (sensitive) and over-expressing (resistant) cell lines.

| SMILES | Potency |
| --- | --- |
| COc1cccc2c1C(=O)c1c(O)c3c(c(O)c1C2=O)C[C@@](O)(C(=O)CO)C[C@@H]3O[C@H]1C[C@H]2[C@H](O[C@@H]3[C@@H](OC)OCCN32)[C@H](C)O1 | 0.0265 nM (active) |
| CCN(C(C)=O)[C@H]1CO[C@@H](O[C@H]2[C@H](O[C@H]3C#C/C=C\C#C[C@]4(O)CC(=O)C(NC(=O)OC)=C3/C4=C\CSSSC)O[C@H](C)[C@@H](NO[C@H]3C[C@H](O)[C@H](SC(=O)c4c(C)c(I)c(O[C@@H]5O[C@@H](C)[C@H](O)[C@@H](OC)[C@H]5O)c(OC)c4OC)[C@@H](C)O3)[C@@H]2O)C[C@@H]1OC | 1.2 nM (active) |
| Cc1nc(Nc2ncc(C(=O)Nc3c(C)cccc3Cl)s2)cc(N2CCN(CCO)CC2)n1 | 13300 nM (active) |
| CC[C@H](C)[C@@H]([C@@H](CC(=O)N1CCC[C@H]1[C@H](OC)[C@@H](C)C(=O)N[C@@H](Cc1ccccc1)C(=O)O)OC)N(C)C(=O)[C@@H](NC(=O)[C@@H](NC)C(C)C)C(C)C (H-[NMeV]V[Dil][Dolaproine]F-OH) | 529 nM (active) |
| CCc1c2c(nc3ccc(O)cc13)-c1cc3c(c(=O)n1C2)COC(=O)[C@]3(O)CC | 4.2 nM (active) |
| COc1cccc2c1C(=O)c1c(O)c3c(c(O)c1C2=O)C[C@@](O)(C(=O)CO)C[C@@H]3O[C@H]1C[C@H](N)[C@H](O)[C@H](C)O1 | 33.4 nM (active) |
| COC(=O)c1cc2c3c(cc(O)c2[nH]1)N(C(=O)c1cc2cc(OC)c(OC)c(OC)c2[nH]1)CC3CCl (stereo unspecified) | 0.7 nM (active) |
| CC(C)(C)OC(=O)Nc1ccc2[nH]c(C(=O)N3C[C@@H](CCl)c4c3cc(O)c3ccccc43)cc2c1 | 11.8 nM (active) |
| CN(C)CCOc1ccc2[nH]c(C(=O)N3C[C@@H](CCl)c4c3cc(O)c3ccccc43)cc2c1 | 0.5 nM (active) |
| COc1cc2cc(c1Cl)N(C)C(=O)C[C@H](O)[C@]1(C)O[C@H]1[C@H](C)C1C[C@@](O)(NC(=O)O1)[C@H](OC)/C=C/C=C(\C)C2 | 2650 nM (active) |
| CCN[C@H]1CO[C@@H](O[C@H]2[C@H](O[C@H]3C#C/C=C\C#C[C@]4(O)CC(=O)C(NC(=O)OC)=C3/C4=C\CSSSC)O[C@H](C)[C@@H](NO[C@H]3C[C@H](O)[C@H](SC(=O)c4c(C)c(I)c(O[C@@H]5O[C@@H](C)[C@H](O)[C@@H](OC)[C@H]5O)c(OC)c4OC)[C@@H](C)O3)[C@@H]2O)C[C@@H]1OC | 0.1 nM (active) |
